Reference: PubChem BioAssay (NCI)
The panel holds about 79,000 compounds, 15% with a hit somewhere; the sample as a whole holds those more often. Values without a mark were called inactive. Activity calls are given as the source filed them. Rule as the data show it: active = growth inhibition above about 70%; inactive = the rest.

What was measured:
[1] = NCI Yeast Anticancer Drug Screen. Data for the rad50 strain (AID 155);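 also: 0% = growth of vehicle-only cultures of the same strain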; settings: S. cerevisiae rad50 strain growth inhibition; at 50.0 µM; hits give high values
Method in brief: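 Inhibition values express reduced yeast growth in compound-treated cultures relative to vehicle-treated controls.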

[2] = NCI Yeast Anticancer Drug Screen. Data for the mec2-1 strain (AID 157); settings: S. cerevisiae mec2-1 strain, at 50.0 µM, hits give high values
Method in brief: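 Mutant yeast (mec2-1) grown with compound; growth inhibition relative to vehicle control reported.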

[3] = NCI Yeast Anticancer Drug Screen. Data for the sgs1 mgt1 strain (AID 161);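 also: 0% = growth of cultures given vehicle only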; settings: S. cerevisiae sgs1 mgt1 strain, at 50.0 µM, hits give high values
Method in brief: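 Compounds are added to genetically altered yeast, and growth is compared with cultures given vehicle alone to give percent inhibition.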

[4] = NCI Yeast Anticancer Drug Screen. Data for the cln2 rad14 strain (AID 165);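 also: 0% = growth equal to vehicle treated cultures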; settings: S. cerevisiae cln2 rad14 strain, at 50.0 µM, hits give high values
Method in brief: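 Readout is yeast growth inhibition versus vehicle-treated controls, using a strain with cln2 and rad14 alterations exposed to compound.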

[5] = NCI Yeast Anticancer Drug Screen. Data for the bub3 strain (AID 167); settings: S. cerevisiae bub3 mutant strain, at 50.0 µM, hits give high values
Method in brief: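 Steps: expose the mutant yeast strain to compound; grow alongside vehicle-treated cultures; measure growth; express inhibition against the vehicle cultures.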

[6] = NCI Yeast Anticancer Drug Screen. Data for the mlh1 rad18 strain (AID 175); settings: S. cerevisiae mlh1 rad18 strain growth inhibition; at 50.0 µM; hits give high values
Method in brief: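 Genetically defined yeast (DNA repair-deficient) exposed to compounds; growth inhibition determined relative to vehicle.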

Row | SMILES | growth inhibition [1] | growth inhibition [2] | growth inhibition [3] | growth inhibition [4] | growth inhibition [5] | growth inhibition [6]
1 | O=C(NCCCCCCNC(=O)OCCSCCn1cc(C(=O)NC(=O)OCc2ccccc2)c(=O)[nH]c1=O)OCCSCCn1cc(C(=O)NC(=O)OCc2ccccc2)c(=O)[nH]c1=O | -21.3% | -23.6% | 2.6% | 2.55% | 15.1% | -9.95%
2 | Cc1c(C#N)c(N)[nH]c(=S)c1C#N | 5.5% | 20.2% | 4.95% | 1.25% | 0.45% | 11.3%
3 | COC(=O)C1(C)CCCC2(C)C3CCC(C(C)C)CC3CCC12 (stereo not given) | 24.9% | -12.8% | 20.1% | -12.6% | -5.9% | 8.65%
4 | CN=NNc1ccc(C(=O)NC(C)C)cc1 | -3.65% | -2% | -8.2% | -1.15% | -13.7% | -14.7%
5 | NNc1ncnc2c(C3OC(CO)C(O)C3O)[nH]nc12 (stereo not given) | 7% | 6.35% | 8.2% | -70.3% | 7.15% | 8.95%
6 | CC(=O)c1cccc(NC(=O)/C(=N\NC(=S)NN)C2C(=O)Nc3ccccc3S2=O)c1 (stereo not given) | -3.6% | -42.4% | -13.1% | -4.15% | -1.8% | -10.5%
7 | CC(C)CCCC(C)C1CCC2(C)C3=C(CCC12C)C1(C)CCC(=O)C(C)(C)C1CC3 (stereo not given) | 73.1% (active) | 57.2% | 83.5% (active) | 44.5% | 14.6% | 34%
8 | CC(=O)NCS(=O)(=O)O | -25.3% | -13.4% | -0.9% | -34% | -12.3% | -9.55%
9 | CCOc1ccccc1NC(=O)C1=C(C)NC(C)=C(C(=O)Nc2ccccc2OCC)C1c1ccc2c(c1)OCO2 | 9.5% | 44.5% | 41.3% | 23.2% | 43.1% | 39.9%
10 | O=c1nc(Oc2ccccc2)nc2c3ccccc3ccn12 | -5.4% | 16.1% | 11.9% | -9.9% | 18.8% | 24.4%
11 | C/C(=N\NS(=O)(=O)c1ccccc1)c1ccc(Cl)c(Cl)c1 | -19.3% | -10% | -18.9% | 2.25% | 10.5% | -38.5%
12 | COC(=O)c1cccc(Cl)c1C(=O)c1ccc(C)cc1C | -25% | -8.3% | -9.1% | -52.9% | 31.1% | 11.4%
13 | CC(C)c1ccccc1NC(=O)C(=O)Cc1nc2ccccc2s1 | 23.2% | 7.2% | 19.7% | -36.1% | 38.3% | 51.4%
14 | CC(C)/C(Cl)=N/OC(=O)Nc1ccc(Cl)c(Cl)c1 | 85.5% (active) | 90.8% (active) | 92.3% (active) | 84.8% (active) | 88.9% (active) | 82.8% (active)
15 | C#CCN(Cc1ccc2nc(-c3ccccc3)c(Cl)nc2c1)c1ccc(Cl)c(Cl)c1 | -15.2% | -6.4% | -2.25% | -37.5% | -16.4% | -18.2%
16 | Nc1cc(Cl)cc2cc(Cl)cnc12 | 54.2% | 54.8% | 25.4% | 29.1% | 47.4% | 39.5%
17 | CC(C)(C)c1cc(/C=C/c2cc(/C=C/c3cc(C(C)(C)C)c(O)c(C(C)(C)C)c3)c([N+](=O)[O-])cc2[N+](=O)[O-])cc(C(C)(C)C)c1O | 20.2% | -0.15% | 1.85% | -45.7% | 3.65% | 5.8%
18 | CCOC1(OCC)CS(=O)(=O)C1c1ccccc1 (stereo not given) | -1.2% | -10.2% | 1.95% | -26.2% | 12.6% | -18.6%
19 | Cc1ccc2c(c1)C(=O)/C(=N/Nc1ccc(Cl)cc1)CCO2 | 7.65% | -16.1% | 6.2% | -2% | 6.8% | 4.65%
20 | O=C(Nc1cc(Cl)c(Cl)cc1Cl)N1CCOCC1 | 0.15% | -30.7% | -11.2% | 5.25% | -6.1% | -5.15%

Row | SMILES | growth inhibition [1] | growth inhibition [2] | growth inhibition [3] | growth inhibition [4] | growth inhibition [5] | growth inhibition [6]
21 | COC(=O)/C=C/c1ccc([N+](=O)[O-])cc1 | -6.3% | -2.5% | 20.9% | -24% | 8.15% | -18.2%
22 | N=C1N=Nc2nc(CC(=O)c3ccc(Cl)cc3Cl)c(O)n21 | -9.8% | -8.35% | 1.05% | -31.5% | -11.8% | -37.6%
23 | O=CNc1ccccc1Cc1ccccc1 | 13.2% | -24% | 4.5% | 7.85% | 4.25% | 1.65%
24 | O=C(O)/C=C1/CCC(=O)O1 | -5.25% | -0.2% | 0.05% | 10.8% | 20.1% | -0.65%
25 | CN(C)CC1CCCC(CN(C)C)C1=NOC(=O)c1ccccc1 (stereo not given) | -8.15% | -33.8% | -2.3% | -21.4% | 8.05% | -27.8%
26 | C=CCNC(=S)/N=C/c1c(O)c2ccccc2oc1=O | -33.5% | -29.6% | -43% | -33.6% | -53% | -46.9%
27 | Cc1cc(C)nc(NS(=O)(=O)c2ccc(Nc3c4ccc(Cl)cc4nc4c(C(=O)NCCN(C)C)cccc34)cc2)n1 | 0% | 13.8% | -5.05% | 1.4% | 30.8% | 6.95%
28 | Cc1cc(NS(=O)(=O)c2ccc(Nc3c4ccccc4nc4c(C(=O)NCCN(C)C)cccc34)cc2)no1 | -37.8% | 3.4% | -41.5% | 11.9% | -22.7% | -14.6%
29 | COc1ccc(C(CC(=O)O)c2ccccc2)cc1 (stereo not given) | -31.4% | -42.6% | -2.55% | -14.4% | -29.8% | -28.6%
30 | N#CNc1nc(N)cc(N)n1 | 2.25% | 9.35% | -1.5% | -5.85% | -1% | -4.6%
31 | CC(C)COCC1COC2(OCC(C)(C)C2OC(=O)Nc2ccccc2)O1 (stereo not given) | 5.55% | -0.6% | -12.4% | -5.6% | 5.95% | 17.6%
32 | O=c1ccc2c(-c3ccccc3S(=O)(=O)O)c3ccc(O)c(O)c3oc-2c1O | 3.45% | 13.3% | -4.4% | 11% | 15.6% | 4.4%
33 | C=C1C(=O)OC2/C=C(/CO)C3(O)CC(O)C(C)(CC(OC(=O)/C(C)=C/C)C12)O3 (stereo not given) | 7.2% | -13.9% | 14.9% | 17.4% | 0.85% | -27.2%
34 | COC(=O)C(=O)C(C(=O)C(=O)Nc1ccc([N+](=O)[O-])cc1)c1nc2ccccc2[nH]c1=O (stereo not given) | 10.1% | -5.95% | 19.5% | 15.4% | 11.7% | 29.5%
35 | COc1ccc2c(c1)CCC(OS(=O)(=O)CC13CCC(CC1=O)C3(C)C)C2=O (stereo not given) | -9.15% | 5% | -15.2% | -10.7% | -21.9% | -0.45%
36 | NNc1cccc(Cl)n1 | 6.65% | -4.7% | -5.5% | 17.6% | -9.8% | 8.05%
37 | CC(C)(C)c1cc2c(O)c(c1)Cc1cc(C(C)(C)C)cc(c1O)Cc1cc(C(C)(C)C)cc(c1O)Cc1cc(C(C)(C)C)cc(c1O)Cc1cc(C(C)(C)C)cc(c1O)Cc1cc(C(C)(C)C)cc(c1O)Cc1cc(C(C)(C)C)cc(c1O)Cc1cc(C(C)(C)C)cc(c1O)C2 | -12.8% | 9.65% | 7.3% | 5.6% | -14% | -15.1%
38 | N#CC1(C#N)C(c2ccccc2)C=CC12OCCCO2 (stereo not given) | 10.9% | 6.75% | 3.9% | 32% | -5.3% | 23.2%
39 | CCN(CC)CCOC(=O)Nc1cc(C)cc(C)c1 | 24.6% | -9.15% | 27.5% | 16.4% | 31.9% | 17.1%
40 | CC(=O)Nc1nc(NC(C)=O)c2[nH]c(CO)nc2n1 | -4.2% | -10.4% | -11.8% | -33.6% | -61.3% | -11.7%
